Test results from the supplement of paper PMC10849652.
Of roughly 8,800 targets only a part is listed; those with a hit were picked by preference. About 0.5% of all pairs of compound and target were hits.

Legend:
Experiment in all cases: log2 fold change, soluble protein after heating vs DMSO (PISA); higher = thermal stabilisation; K562 lysate, 10 uM; active = over 0.2 and 3.5 SD of the protein, either way, in both replicates (recomputed)
nilotinib = compound: Cc1cn(-c2cc(NC(=O)c3ccc(C)c(Nc4nccc(-c5cccnc5)n4)c3)cc(C(F)(F)F)c2)cn1 [nilotinib]
How it was run: (§1)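 Values give the log-two fold change in thermal stability against solvent controls, from duplicates. Crude K562 extract at 1 mg/mL protein, made by dounce homogenisation in PBS pH 7.4 with 1 mM MgCl2, was treated with 10 μM compound for 30 min. After 3 min heating across 48°C-58°C, aliquots were pooled, adjusted to 0.5% NP-40 at 4°C and centrifuged at 21,000xg for 90 min. The supernatant was measured by TMTpro 16plex LC-MS/MS with channel sums equalised.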

[1] = compound: Cc1nc(Nc2n[nH]c3c2CN(C(=O)N[C@H](CN(C)C)c2ccccc2)C3(C)C)c2sccc2n1
How it was run: as §1

dasatinib = compound: Cc1nc(Nc2ncc(C(=O)Nc3c(C)cccc3Cl)s2)cc(N2CCN(CCO)CC2)n1 [dasatinib]
How it was run: as §1

[2] = compound: Cc1ncc(-c2ccnc(Nc3ccc(S(C)(=O)=O)cc3)n2)n1C(C)C
How it was run: as §1

[3] = compound: Cn1cc(-c2ccc3c(c2)CCN3C(=O)Cc2cccc(C(F)(F)F)c2)c2c(N)ncnc21
How it was run: as §1

quisinostat = compound: Cn1cc(CNCC2CCN(c3ncc(C(=O)NO)cn3)CC2)c2ccccc21 [quisinostat]
How it was run: as §1

tipifarnib = compound: Cn1cncc1[C@@](N)(c1ccc(Cl)cc1)c1ccc2c(c1)c(-c1cccc(Cl)c1)cc(=O)n2C [tipifarnib]
How it was run: as §1

[4] = compound: NC(=O)Nc1cc(-c2cccc(F)c2)sc1C(=O)N[C@H]1CCCNC1
How it was run: as §1

[5] = compound: NC(=O)c1cnc(N[C@@H]2CCCC[C@@H]2N)nc1Nc1cccc(-n2nccn2)c1
How it was run: as §1

[6] = compound: NC1(c2ccc(-c3nc4ccn5c(=O)[nH]nc5c4cc3-c3ccccc3)cc2)CCC1
How it was run: as §1

[7] = compound: NCC(=O)Nc1ccc(-n2nc(C(F)(F)F)cc2-c2ccc3c(ccc4ccccc43)c2)cc1
How it was run: as §1

vorinostat = compound: O=C(CCCCCCC(=O)Nc1ccccc1)NO [vorinostat]
How it was run: as §1

silmitasertib = compound: O=C(O)c1ccc2c(c1)nc(Nc1cccc(Cl)c1)c1ccncc12 [silmitasertib]
How it was run: as §1

[8] = compound: O=C1NC(=O)C(c2cnc3ccccn23)=C1c1cn2c3c(cc(F)cc13)CN(C(=O)N1CCCCC1)CC2
How it was run: as §1

entospletinib = compound: c1cn2cc(-c3ccc4cn[nH]c4c3)nc(Nc3ccc(N4CCOCC4)cc3)c2n1 [entospletinib]
How it was run: as §1

Measured: log2 fold change

ETFRF1 (UniProt Q6IPR1)
active: vorinostat 0.24
inactive: nilotinib -0.038 | [1] 0.032 | dasatinib -0.01 | [2] -0.02 | [3] 0.062 | quisinostat 0.088 | tipifarnib 0.117 | [4] -0.028 | [5] 0.071 | [6] 0.046 | [7] 0.03 | silmitasertib -0.043 | [8] 0.051

FBXO38 (UniProt Q6PIJ6)
Chain of UniProt Q6PIJ6 (Q6PIJ6 whole entry, looked up): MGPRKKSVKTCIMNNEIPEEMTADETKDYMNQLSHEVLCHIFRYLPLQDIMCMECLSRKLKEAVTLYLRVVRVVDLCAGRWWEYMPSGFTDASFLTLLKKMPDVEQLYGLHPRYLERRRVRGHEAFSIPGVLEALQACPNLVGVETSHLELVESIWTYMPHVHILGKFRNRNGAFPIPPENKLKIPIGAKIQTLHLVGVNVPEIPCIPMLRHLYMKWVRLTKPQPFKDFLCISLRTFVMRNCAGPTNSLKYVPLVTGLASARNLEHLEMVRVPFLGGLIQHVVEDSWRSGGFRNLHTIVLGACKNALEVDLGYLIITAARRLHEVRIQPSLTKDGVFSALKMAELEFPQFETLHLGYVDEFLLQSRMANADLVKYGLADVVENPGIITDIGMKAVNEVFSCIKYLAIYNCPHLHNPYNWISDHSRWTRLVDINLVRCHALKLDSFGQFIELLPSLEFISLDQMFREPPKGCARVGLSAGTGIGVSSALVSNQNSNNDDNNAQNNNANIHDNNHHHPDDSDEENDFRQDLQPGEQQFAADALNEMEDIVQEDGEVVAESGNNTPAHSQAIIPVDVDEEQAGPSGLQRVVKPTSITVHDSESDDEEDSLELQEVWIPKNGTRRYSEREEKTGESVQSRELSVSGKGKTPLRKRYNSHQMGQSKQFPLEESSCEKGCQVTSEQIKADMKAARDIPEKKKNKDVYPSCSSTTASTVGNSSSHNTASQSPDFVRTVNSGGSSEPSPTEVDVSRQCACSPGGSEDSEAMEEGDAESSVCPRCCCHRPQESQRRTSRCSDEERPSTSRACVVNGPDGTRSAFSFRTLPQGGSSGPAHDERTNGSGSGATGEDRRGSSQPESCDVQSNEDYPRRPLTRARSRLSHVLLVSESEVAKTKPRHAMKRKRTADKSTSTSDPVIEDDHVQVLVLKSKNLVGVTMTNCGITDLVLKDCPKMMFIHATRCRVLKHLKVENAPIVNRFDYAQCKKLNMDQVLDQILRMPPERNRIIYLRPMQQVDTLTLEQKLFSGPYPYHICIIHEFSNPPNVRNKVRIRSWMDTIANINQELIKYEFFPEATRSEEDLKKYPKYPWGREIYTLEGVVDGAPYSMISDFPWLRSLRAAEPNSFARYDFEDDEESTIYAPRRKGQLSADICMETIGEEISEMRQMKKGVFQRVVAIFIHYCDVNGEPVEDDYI
inactive: nilotinib 0.157 | [1] -0.203 | dasatinib -0.03 | [2] -0.125 | [3] -0.069 | quisinostat -0.028 | tipifarnib -0.071 | [4] 0.026 | [5] -0.031 | [6] 0.012 | [7] -0.029 | vorinostat -0.393 | silmitasertib 0.34 | [8] -0.159 | entospletinib -0.173

FANCI (UniProt Q9NVI1)
Chain of UniProt Q9NVI1 (Q9NVI1 whole entry, looked up): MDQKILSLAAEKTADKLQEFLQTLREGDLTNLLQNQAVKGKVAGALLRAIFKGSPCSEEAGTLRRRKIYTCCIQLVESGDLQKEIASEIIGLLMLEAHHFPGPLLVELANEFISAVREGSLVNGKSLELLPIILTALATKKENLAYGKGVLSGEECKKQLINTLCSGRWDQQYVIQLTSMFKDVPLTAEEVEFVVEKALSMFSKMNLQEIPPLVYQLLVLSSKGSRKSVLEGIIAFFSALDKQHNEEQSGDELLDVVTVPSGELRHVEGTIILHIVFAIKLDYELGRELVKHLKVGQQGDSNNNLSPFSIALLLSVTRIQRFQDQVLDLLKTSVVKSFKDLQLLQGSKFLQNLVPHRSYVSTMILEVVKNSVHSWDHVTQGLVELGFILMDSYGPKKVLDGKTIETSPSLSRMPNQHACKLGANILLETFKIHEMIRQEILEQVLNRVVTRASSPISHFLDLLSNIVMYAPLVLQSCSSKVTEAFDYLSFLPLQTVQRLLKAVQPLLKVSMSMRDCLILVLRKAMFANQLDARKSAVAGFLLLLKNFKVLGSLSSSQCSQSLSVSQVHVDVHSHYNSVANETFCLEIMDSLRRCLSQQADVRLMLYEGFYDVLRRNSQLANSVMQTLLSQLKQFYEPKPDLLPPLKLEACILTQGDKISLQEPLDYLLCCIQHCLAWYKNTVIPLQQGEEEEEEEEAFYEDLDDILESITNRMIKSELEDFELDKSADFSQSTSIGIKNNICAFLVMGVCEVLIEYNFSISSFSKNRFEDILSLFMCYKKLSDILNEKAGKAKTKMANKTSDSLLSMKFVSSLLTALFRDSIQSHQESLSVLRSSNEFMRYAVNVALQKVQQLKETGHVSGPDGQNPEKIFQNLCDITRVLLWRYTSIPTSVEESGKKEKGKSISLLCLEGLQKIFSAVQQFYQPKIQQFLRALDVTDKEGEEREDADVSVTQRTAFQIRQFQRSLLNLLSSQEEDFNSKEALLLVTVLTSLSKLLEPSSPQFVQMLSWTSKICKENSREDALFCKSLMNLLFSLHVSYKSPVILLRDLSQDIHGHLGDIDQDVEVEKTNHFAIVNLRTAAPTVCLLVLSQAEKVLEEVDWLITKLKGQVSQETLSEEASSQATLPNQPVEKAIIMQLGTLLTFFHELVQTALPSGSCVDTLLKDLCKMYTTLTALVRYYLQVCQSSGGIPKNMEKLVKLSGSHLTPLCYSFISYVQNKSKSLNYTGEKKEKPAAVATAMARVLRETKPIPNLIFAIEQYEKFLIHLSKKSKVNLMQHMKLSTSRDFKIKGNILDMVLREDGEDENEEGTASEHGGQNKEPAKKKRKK
active: vorinostat -0.389
inactive: nilotinib -0.022 | [1] -0.011 | dasatinib -0.069 | [2] 0.028 | [3] 0.049 | quisinostat -0.065 | tipifarnib 0.01 | [4] 0.061 | [5] 0.027 | [6] -0.027 | [7] 0.002 | silmitasertib 0.062 | [8] 0.018 | entospletinib 0.039

FARSA (UniProt Q9Y285)
active: vorinostat 0.381
inactive: nilotinib -0.006 | [1] 0.017 | dasatinib -0.03 | [2] -0.003 | [3] 0.001 | quisinostat -0.037 | tipifarnib 0.003 | [4] 0.009 | [5] -0.015 | [6] -0.056 | [7] -0.025 | silmitasertib 0.007 | [8] -0.006 | entospletinib 0.003

ERBIN isoform 8 (UniProt Q96RT1)
inactive: nilotinib 0.012 | [1] -0.027 | dasatinib 0.051 | [2] -0.015 | [3] 0.018 | quisinostat -0.029 | tipifarnib -0.005 | [4] 0.018 | [5] 0 | [6] 0.001 | [7] -0.016 | vorinostat -0.008 | silmitasertib -0.001 | [8] -0.017 | entospletinib -0.002

EMC7 (UniProt Q9NPA0)
inactive: nilotinib 0.047 | [1] -0.015 | dasatinib -0.022 | [2] 0.027 | [3] 0.001 | quisinostat -0.006 | tipifarnib -0.014 | [4] -0.003 | [5] 0.014 | [6] -0.073 | [7] 0.015 | vorinostat 0.085 | silmitasertib -0.007 | [8] -0.018 | entospletinib -0.023

FBXO22 (UniProt Q8NEZ5)
Chain of UniProt Q8NEZ5 (Q8NEZ5 whole entry, looked up): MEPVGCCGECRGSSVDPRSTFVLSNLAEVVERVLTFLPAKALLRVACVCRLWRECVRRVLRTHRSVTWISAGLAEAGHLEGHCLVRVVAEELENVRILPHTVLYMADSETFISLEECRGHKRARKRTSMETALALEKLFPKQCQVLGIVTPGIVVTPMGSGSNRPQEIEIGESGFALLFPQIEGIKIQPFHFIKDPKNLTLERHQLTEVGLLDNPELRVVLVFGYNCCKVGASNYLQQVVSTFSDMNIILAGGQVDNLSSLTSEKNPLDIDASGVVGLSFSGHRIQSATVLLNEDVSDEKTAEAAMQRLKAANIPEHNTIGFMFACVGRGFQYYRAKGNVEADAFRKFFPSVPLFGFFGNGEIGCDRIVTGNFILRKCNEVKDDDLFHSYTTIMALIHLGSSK
inactive: nilotinib 0.005 | [1] 0.021 | dasatinib -0.028 | [2] -0.036 | [3] 0.025 | quisinostat -0.047 | tipifarnib 0.034 | [4] 0.012 | [5] -0.007 | [6] -0.016 | [7] 0.014 | silmitasertib -0.022 | [8] -0.018 | entospletinib 0.014
active: vorinostat -0.477

GEMIN5 (UniProt Q8TEQ6)
active: vorinostat -0.479
inactive: nilotinib -0.003 | [1] -0.001 | dasatinib -0.046 | [2] 0.001 | [3] 0.037 | quisinostat -0.102 | tipifarnib 0.015 | [4] 0.031 | [5] 0.003 | [6] -0.027 | [7] 0 | silmitasertib 0.004 | [8] -0.001 | entospletinib 0.004

ENY2 (UniProt Q9NPA8)
Chain of UniProt Q9NPA8 (Q9NPA8 whole entry, looked up): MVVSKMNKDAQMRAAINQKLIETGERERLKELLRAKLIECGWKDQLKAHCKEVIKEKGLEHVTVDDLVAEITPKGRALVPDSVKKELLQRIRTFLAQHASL
inactive: nilotinib -0.054 | [1] -0.002 | dasatinib 0.045 | [2] 0.007 | [3] 0.033 | quisinostat -0.03 | tipifarnib 0.085 | [4] -0.03 | [5] -0.022 | [6] -0.007 | [7] -0.066 | vorinostat 0.118 | silmitasertib -0.032 | [8] 0.016 | entospletinib -0.018

EXOC6 (UniProt Q8TAG9)
active: vorinostat -0.301
inactive: nilotinib -0.002 | [1] 0.01 | dasatinib -0.063 | [2] 0.022 | [3] 0.064 | quisinostat -0.023 | tipifarnib -0.044 | [4] 0.068 | [5] 0.024 | [6] -0.064 | [7] -0.074 | silmitasertib 0.057 | [8] -0.006 | entospletinib 0.021

GCDH (UniProt Q92947)
active: vorinostat 0.34
inactive: nilotinib -0.018 | [1] -0.129 | dasatinib 0.024 | [2] -0.033 | [3] -0.022 | quisinostat -0.05 | tipifarnib -0.018 | [4] -0.07 | [5] -0.021 | [6] -0.044 | [7] 0.004 | silmitasertib 0.161 | [8] 0.187 | entospletinib 0.046

FCHO1 (UniProt O14526)
Chain of UniProt O14526 (O14526 whole entry, looked up): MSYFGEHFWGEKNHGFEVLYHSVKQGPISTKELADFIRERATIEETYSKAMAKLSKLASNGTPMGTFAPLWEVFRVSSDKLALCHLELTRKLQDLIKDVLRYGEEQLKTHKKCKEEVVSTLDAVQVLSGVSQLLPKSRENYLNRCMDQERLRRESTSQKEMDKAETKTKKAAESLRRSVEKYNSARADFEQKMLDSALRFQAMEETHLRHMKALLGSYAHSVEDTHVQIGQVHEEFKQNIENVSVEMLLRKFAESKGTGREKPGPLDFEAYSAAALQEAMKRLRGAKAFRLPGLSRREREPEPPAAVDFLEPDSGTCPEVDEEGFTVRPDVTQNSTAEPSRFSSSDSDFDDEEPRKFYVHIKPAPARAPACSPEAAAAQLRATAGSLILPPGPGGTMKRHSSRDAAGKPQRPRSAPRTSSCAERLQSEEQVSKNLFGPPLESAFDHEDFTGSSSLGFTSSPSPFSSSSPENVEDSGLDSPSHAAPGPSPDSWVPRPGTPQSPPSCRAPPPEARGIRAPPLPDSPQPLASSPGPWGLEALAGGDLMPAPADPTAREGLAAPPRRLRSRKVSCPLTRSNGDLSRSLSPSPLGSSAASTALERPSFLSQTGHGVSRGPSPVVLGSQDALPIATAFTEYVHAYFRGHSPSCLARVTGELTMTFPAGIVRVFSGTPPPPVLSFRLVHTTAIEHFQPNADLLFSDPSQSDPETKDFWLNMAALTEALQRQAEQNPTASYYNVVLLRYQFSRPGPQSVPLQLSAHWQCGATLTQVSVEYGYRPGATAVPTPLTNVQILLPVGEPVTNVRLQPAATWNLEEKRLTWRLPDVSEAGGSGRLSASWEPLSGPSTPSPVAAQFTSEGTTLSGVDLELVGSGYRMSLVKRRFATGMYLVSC
active: vorinostat -0.286
inactive: nilotinib 0.007 | [1] -0.02 | dasatinib -0.022 | [2] 0.035 | [3] 0.02 | quisinostat 0.013 | tipifarnib -0.025 | [4] 0.063 | [5] 0.006 | [6] 0.007 | [7] 0.041 | silmitasertib 0.03 | [8] -0.006 | entospletinib 0.024

ELAVL4 (UniProt P26378)
active: vorinostat -0.402
inactive: nilotinib -0.07 | [1] -0.062 | dasatinib 0.006 | [2] 0.092 | [3] 0.039 | quisinostat -0.07 | tipifarnib -0.06 | [4] 0.07 | [5] 0.01 | [6] 0.024 | [7] 0.016 | silmitasertib -0.046 | [8] 0.004 | entospletinib -0.067

FNTB (UniProt P49356)
active: tipifarnib 0.239
inactive: nilotinib -0.005 | [1] 0.016 | dasatinib 0.018 | [2] -0.04 | [3] -0.022 | quisinostat -0.002 | [4] 0.003 | [5] -0.011 | [6] -0.027 | [7] 0.03 | vorinostat 0.03 | silmitasertib -0.018 | [8] -0.032 | entospletinib -0.048

ERLIN1 (UniProt O75477)
Chain of UniProt O75477 (O75477 whole entry, looked up): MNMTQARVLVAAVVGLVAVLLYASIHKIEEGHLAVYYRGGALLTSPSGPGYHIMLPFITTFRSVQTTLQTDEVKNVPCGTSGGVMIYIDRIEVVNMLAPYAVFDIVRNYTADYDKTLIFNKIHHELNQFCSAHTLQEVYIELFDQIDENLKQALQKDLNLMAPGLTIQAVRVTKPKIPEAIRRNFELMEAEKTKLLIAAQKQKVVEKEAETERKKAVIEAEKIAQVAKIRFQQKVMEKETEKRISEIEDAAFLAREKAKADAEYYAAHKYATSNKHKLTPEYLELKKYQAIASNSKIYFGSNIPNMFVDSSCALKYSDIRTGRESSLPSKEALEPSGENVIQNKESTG
inactive: nilotinib 0.011 | [1] -0.031 | dasatinib -0.01 | [2] -0.034 | [3] 0.033 | quisinostat 0.107 | tipifarnib 0.049 | [4] -0.047 | [5] -0.009 | [6] 0.035 | [7] -0.07 | vorinostat 0.063 | silmitasertib 0.064 | [8] 0.03 | entospletinib 0.023

GAPDH (UniProt P04406)
Chain of UniProt P04406 (P04406 whole entry, looked up): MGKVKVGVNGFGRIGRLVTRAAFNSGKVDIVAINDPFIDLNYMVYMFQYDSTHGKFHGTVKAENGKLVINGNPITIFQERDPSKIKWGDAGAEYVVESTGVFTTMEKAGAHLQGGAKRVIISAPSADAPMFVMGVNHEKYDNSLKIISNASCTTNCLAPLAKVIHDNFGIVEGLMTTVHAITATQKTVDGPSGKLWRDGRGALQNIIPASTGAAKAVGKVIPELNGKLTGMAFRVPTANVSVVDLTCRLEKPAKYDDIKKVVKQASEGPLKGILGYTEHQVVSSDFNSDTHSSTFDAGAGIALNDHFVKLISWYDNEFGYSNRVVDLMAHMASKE
inactive: nilotinib 0.045 | [1] -0.026 | dasatinib -0.001 | [2] -0.023 | [3] 0 | quisinostat 0.114 | tipifarnib 0.042 | [4] 0 | [5] -0.019 | [6] 0.018 | [7] 0 | silmitasertib -0.033 | [8] 0.014 | entospletinib 0.003
active: vorinostat 0.309

EBP (UniProt Q15125)
Chain of UniProt Q15125 (Q15125 whole entry, looked up): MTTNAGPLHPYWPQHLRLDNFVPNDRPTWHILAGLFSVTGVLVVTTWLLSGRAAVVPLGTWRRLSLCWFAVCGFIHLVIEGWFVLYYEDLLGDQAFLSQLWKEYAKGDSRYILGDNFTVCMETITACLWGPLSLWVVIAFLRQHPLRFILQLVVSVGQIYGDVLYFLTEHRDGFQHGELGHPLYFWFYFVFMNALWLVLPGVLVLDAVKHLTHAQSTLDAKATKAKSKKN
inactive: nilotinib 0.081 | [1] -0.016 | dasatinib -0.05 | [2] 0.018 | [3] -0.137 | quisinostat 0.038 | tipifarnib -0.03 | [4] 0.042 | [5] -0.006 | [6] -0.05 | [7] 0.134 | vorinostat 0.1 | silmitasertib -0.033 | [8] 0.097 | entospletinib 0.013

ERI1 (UniProt Q8IV48)
active: vorinostat -0.221
inactive: nilotinib 0.004 | [1] -0.008 | dasatinib -0.012 | [2] 0.035 | [3] 0.041 | quisinostat -0.019 | tipifarnib 0.043 | [4] 0.08 | [5] -0.019 | [6] 0.058 | [7] -0.001 | silmitasertib -0.035 | [8] -0.017 | entospletinib 0.041

DSTN (UniProt P60981)
Chain of UniProt P60981 (P60981 whole entry, looked up): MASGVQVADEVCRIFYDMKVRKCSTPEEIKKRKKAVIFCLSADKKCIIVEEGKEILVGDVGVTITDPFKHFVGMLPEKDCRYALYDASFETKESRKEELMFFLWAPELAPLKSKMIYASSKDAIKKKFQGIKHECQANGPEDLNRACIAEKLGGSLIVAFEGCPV
inactive: nilotinib 0.01 | [1] 0.012 | dasatinib -0.013 | [2] 0.009 | [3] 0.034 | quisinostat 0.045 | tipifarnib -0.005 | [4] -0.022 | [5] 0.022 | [6] -0.008 | [7] -0.012 | silmitasertib 0.014 | [8] -0.031 | entospletinib -0.021
active: vorinostat -0.34
